From article PMC5540273 (PLoS ONE, 2017)

Legend:
Details in all cases: concentration: 1 μM,replicates: in singlicate; n = 1
NIM1 = tested on: T1, NIM1
T1 construct: gene MGC42105

NLK = tested on: NLK
OSR1 = tested on: T2, OSR1
T2 construct: gene OXSR1

PAK1 = tested on: PAK1
PAK2 = tested on: PAK2
PAK3 = tested on: PAK3
PAK4 = tested on: PAK4
PAK6 = tested on: PAK6
PAK7 = tested on: PAK7
PCTK1 = tested on: T3, PCTK1
T3 construct: gene CDK16
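Note: KINOMEscan kinase panel screen.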

SMILES | %Inh (NIM1) | %Inh (NLK) | %Inh (OSR1) | %Inh (PAK1) | %Inh (PAK2) | %Inh (PAK3) | %Inh (PAK4) | %Inh (PAK6) | %Inh (PAK7) | %Inh (PCTK1)
O=C(Nc1cccc(Oc2ccc3nccn3n2)c1)Nc1cccc(C(F)(F)F)c1 | 14% | 19% | 0% | 0% | 0% | 0% | 0% | 5% | 0% | 0%
COc1cccc(CNC(=O)NC2CCN(c3ccnc(Nc4cc(OC)c(OC)c(OC)c4)n3)C2)c1 (stereo not shown) [GSK1379765] | 21% | 0% | 3% | 0% | 8% | 11% | 0% | 0% | 1% | 3%
Cc1cccc2c(-c3ccncc3)c(-c3ccc(F)cc3)nn12.Cl [GW461487] | 10% | 65% | 0% | 24% | 8% | 100% | 0% | 0% | 0% | 0%
CN1CCN(CCNc2nc3cc(Oc4ccc(NC(=O)Nc5cc(C(F)(F)F)ccc5F)cc4)ccc3[nH]2)CC1.Cl.Cl [GW768504] | 0% | 0% | 0% | 0% | 30% | 6% | 10% | 0% | 0% | 0%
O=c1[nH]cc(-c2ccc(O)cc2)c2sc(-c3ccncc3)cc12 [GSK1033723] | 4% | 11% | 3% | 14% | 5% | 11% | 0% | 4% | 5% | 1%
COc1cccc(C2=C(Nc3cccc(Cl)c3)C(=O)NC2=O)c1 [SB-341556] | 3% | 5% | 27% | 4% | 19% | 100% | 0% | 0% | 8% | 9%
O=C(NCC1CC1)c1ccc(-c2cc(C(=O)NC3CC3)ccc2F)cc1 [GW810445] | 35% | 10% | 0% | 0% | 26% | 12% | 0% | 0% | 4% | 0%
